Inconclusive results are not listed. Entries that show only a call come without a potency. Activity calls are given as the source filed them. Calls come from the whole dose curve; as a rule, active = well fitted curve in the direction sought with a large enough effect; inconclusive = small, poorly fitted or top-dose-only effect, or another doubt; inactive = no such curve, though single readings can be large; an effect the other way counts as inactive or inconclusive.

Sequence of Ubiquitin carboxyl-terminal hydrolase 1 (Homo sapiens) (O94782 whole entry, looked up): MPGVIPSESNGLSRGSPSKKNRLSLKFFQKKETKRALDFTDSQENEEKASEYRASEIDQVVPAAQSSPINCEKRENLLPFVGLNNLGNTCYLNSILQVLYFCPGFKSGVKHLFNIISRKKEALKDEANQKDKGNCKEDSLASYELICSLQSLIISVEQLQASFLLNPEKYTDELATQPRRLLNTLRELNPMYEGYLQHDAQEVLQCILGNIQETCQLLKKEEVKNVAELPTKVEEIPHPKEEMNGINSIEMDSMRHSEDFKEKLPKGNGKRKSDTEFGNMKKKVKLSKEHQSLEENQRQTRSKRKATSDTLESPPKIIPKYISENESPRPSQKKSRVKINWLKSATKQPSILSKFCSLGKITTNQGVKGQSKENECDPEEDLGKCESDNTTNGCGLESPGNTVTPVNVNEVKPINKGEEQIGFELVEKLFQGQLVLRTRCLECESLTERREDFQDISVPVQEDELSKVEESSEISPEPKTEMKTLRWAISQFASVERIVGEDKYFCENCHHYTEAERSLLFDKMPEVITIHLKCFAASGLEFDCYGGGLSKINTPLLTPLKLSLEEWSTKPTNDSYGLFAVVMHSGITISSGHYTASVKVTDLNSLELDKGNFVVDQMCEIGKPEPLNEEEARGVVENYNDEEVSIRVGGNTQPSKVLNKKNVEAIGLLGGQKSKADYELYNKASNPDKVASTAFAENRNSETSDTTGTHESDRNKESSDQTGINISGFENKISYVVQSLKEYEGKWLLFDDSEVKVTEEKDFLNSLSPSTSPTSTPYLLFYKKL

The target in one assay is Ubiquitin carboxyl-terminal hydrolase 1 (Homo sapiens) (UniProt O94782). Description: Inhibitors of USP1/UAF1: Pilot qHTS (AID 504865). Note: nearly all actives have a fitted effect of over 35% in size. Note: potency is the fitted concentration of half-maximal effect. As to conditions: purified USP1/UAF1, Ub-rhodamine cleavage fluorescence; series mostly up to 114 µM. In a few lines:
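Deubiquitinase activity followed as kinetic rhodamine fluorescence release from 150 nM Ub-Rho. 1 nM USP1/UAF1 with compound, after 15 min room-temperature preincubation, in HEPES pH 7.8 buffer containing TCEP, EDTA, BSA and Tween-20.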
Background: In qHTS, concentration-response curves come from the screen itself.
`O=C(O)CCC(=O)N1CCCC1C(=O)O` (stereo not given): the Potency entry is “inactive”.
For the molecule `NCC(O)C1CCCCCCC1` (stereo not given), the Potency result is “inactive”.
Still for that read-out and setting: then `NC(=O)CNCCC(c1ccccc1)c1ccccc1`, with “inactive”; and `COc1ccccc1N1CCN(CCCNc2c(C)c(=O)n(C)c(=O)n2C)CC1`, with “inactive”.
On the same count and under the same terms, the value for `C[C@@]1(C2CCCC2)Cc2cc(OCC(=O)O)c(Cl)c(Cl)c2C1=O` was “inactive”; that for `N[C@@H](CS(=O)O)C(=O)O` was “inactive”; that for `COC(=O)C(C)(N)Cc1ccc(O)cc1` (stereo not given) was “inactive”.
The same measure, in the same setting: then `O=C(O)/C(=C/c1c(C(=O)O)[nH]c2cc(Cl)cc(Cl)c12)c1ccccc1`, with “inactive”.
As for `Cn1c(=O)[nH]c2ncn(C)c2c1=O`, the Potency entry was “inactive”.
Still for that read-out and setting: then `CCCCCCCCCCCCCCCCCCOC[C@H](COP(=O)([O-])OCC[N+](C)(C)C)OC`, with “inactive”; and `O=C(O)/C=C/c1ccc(O)c(O)c1`, with “inactive”; and `N[C@@H](Cc1ccc(O)c(I)c1)C(=O)O`, with “inactive”.
Same read-out and setting: then `NC(=O)c1cc[n+](CC2=C(C(=O)O)N3C(=O)[C@@H](NC(=O)[C@@H](c4ccccc4)S(=O)(=O)[O-])[C@H]3SC2)cc1`, with “inactive”; and `O=[N+]([O-])c1cccc2cn[nH]c12`, with “inactive”; and `c1ccc2nc(C3=NCCN3)ccc2c1`, with “inactive”.
On the same count and under the same terms, the value for `COc1ccccc1N1CCN(CCCCNC(=O)c2ccc3ccccc3c2)CC1` was “inactive”; that for `CC(C)NC[C@H](O)COc1ccc(CC(N)=O)cc1` was “inactive”.
With `NC(N)=NC(N)=Nc1ccccc1`, the Potency entry is “inactive”.
On the same count and under the same terms, then `C#CCn1c(=O)c2c(ncn2C)n(C)c1=O`, with “inactive”; and `O=C(OCCN1CCOCC1)C1(c2ccccc2)CCCCC1`, with “inactive”.
On the same count and under the same terms, the value for `CO/N=C(\C(=O)N[C@@H]1C(=O)N2C(C(=O)O)=C(CSc3nc(=O)c(O)nn3C)CSC12)c1csc(N)n1` (stereo not given in full) was “inactive”; that for `Nc1ccc(-c2nc3ccc(-c4nc5ccc(N)cc5[nH]4)cc3[nH]2)cc1` was 50.1 µM (active); that for `CCC(=O)N1CCN(C(=O)c2ccccc2)CC1` was “inactive”.
Still for that read-out and setting: the value for `Nc1ccc(N2C(=O)c3ccccc3C2=O)c(Cl)c1` was “inactive”.
As to `NC(N)=N[C@@H](CCC(=O)O)C(=O)O`, the Potency entry is “inactive”.
As for `CC1CCN(CC[C@H]2CCCN2S(=O)(=O)c2cccc(O)c2)CC1`, the Potency result is “inactive”.
Same read-out and setting: the value for `Cc1nc(N=Nc2ccc(S(=O)(=O)O)cc2S(=O)(=O)O)c(COP(=O)(O)O)c(C=O)c1O` was “inactive”.
Same read-out and setting: the value for `CC(C)Cn1c(=O)n(C)c(=O)c2[nH]cnc21` was “inactive”.
Same read-out and setting: the value for `NCCCNCCCCNCCCN` was “inactive”; that for `CCCCCCCCCC[Si](C)(C)CCC(=O)NC(Cc1ccc(C)cc1)c1ccccc1` (stereo not given) was “inactive”.
As for `CNc1ncnc2c1ncn2[C@H]1C[C@H](OP(=O)(O)O)[C@@H](COP(=O)(O)O)O1`, the Potency entry was “inactive”.
Regarding `NCCS(=O)O`, the Potency entry was “inactive”.
The same measure, in the same setting: then `N=C(N)SCCN`, with “inactive”; and `NC1(C(=O)O)CC1`, with “inactive”; and `O=C(O)c1cc(=O)cc(C(=O)O)[nH]1`, with “inactive”.
On the same count and under the same terms, then `c1ccc(C2CN3CCSC3=N2)cc1` (stereo not given), with “inactive”.

Test system in another assay: not listed separately
Description: qHTS for Inhibitors of ATXN expression: Validation of Cytotoxic Assay (AID 588349). Particulars: cytotoxicity counter-screen for ATXN expression inhibitors, cell viability; series mostly up to 57.1 µM. In a few lines: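 HEK293 cells treated with titrated compound for 72 hr at 37 degrees C; viability read as intracellular ATP by CellTiter Glo luminescence.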
For the molecule `O=C(O)CCC(=O)N1CCCC1C(=O)O` (stereo not given), the Potency result is “inactive”.
Still for that read-out and setting: then `C=C(C)C1CC=C(C(=O)O)CC1` (stereo not given), with “inactive”.
The same measure, in the same setting: then `NC(=O)CNCCC(c1ccccc1)c1ccccc1`, with “inactive”; and `COc1ccccc1N1CCN(CCCNc2c(C)c(=O)n(C)c(=O)n2C)CC1`, with “inactive”.
On the same count and under the same terms, then `C[C@@]1(C2CCCC2)Cc2cc(OCC(=O)O)c(Cl)c(Cl)c2C1=O`, with “inactive”; and `N[C@@H](CS(=O)O)C(=O)O`, with “inactive”.
As for `O=C(O)/C=C/c1ccc(O)c(O)c1`, the Potency result is “inactive”.
On the same count and under the same terms, the value for `N[C@@H](Cc1ccc(O)c(I)c1)C(=O)O` was “inactive”; that for `NC(=O)c1cc[n+](CC2=C(C(=O)O)N3C(=O)[C@@H](NC(=O)[C@@H](c4ccccc4)S(=O)(=O)[O-])[C@H]3SC2)cc1` was “inactive”; that for `O=[N+]([O-])c1cccc2cn[nH]c12` was “inactive”.
Still for that read-out and setting: then `c1ccc2nc(C3=NCCN3)ccc2c1`, with “inactive”; and `COc1ccccc1N1CCN(CCCCNC(=O)c2ccc3ccccc3c2)CC1`, with “inactive”; and `O=c1onc2n1-c1cc(Br)ccc1OC2`, with “inactive”.
On to `CC(C)NC[C@H](O)COc1ccc(CC(N)=O)cc1`, for which the Potency result was “inactive”.
On the same count and under the same terms, then `NC(N)=NC(N)=Nc1ccccc1`, with “inactive”; and `C#CCn1c(=O)c2c(ncn2C)n(C)c1=O`, with “inactive”; and `CO/N=C(\C(=O)N[C@@H]1C(=O)N2C(C(=O)O)=C(CSc3nc(=O)c(O)nn3C)CSC12)c1csc(N)n1` (stereo not given in full), with “inactive”.
On to `CCC(=O)N1CCN(C(=O)c2ccccc2)CC1`, for which the Potency entry was “inactive”.
For the molecule `NC(N)=N[C@@H](CCC(=O)O)C(=O)O`, the Potency result was “inactive”.
On to `CC1CCN(CC[C@H]2CCCN2S(=O)(=O)c2cccc(O)c2)CC1`, for which the Potency result is “inactive”.
`Cc1nc(N=Nc2ccc(S(=O)(=O)O)cc2S(=O)(=O)O)c(COP(=O)(O)O)c(C=O)c1O`: the Potency entry was “inactive”.
On the same count and under the same terms, then `CC(C)Cn1c(=O)n(C)c(=O)c2[nH]cnc21`, with “inactive”; and `NCCCNCCCCNCCCN`, with “inactive”; and `CCCCCCCCCC[Si](C)(C)CCC(=O)NC(Cc1ccc(C)cc1)c1ccccc1` (stereo not given), with “inactive”.
On the same count and under the same terms, the value for `CNc1ncnc2c1ncn2[C@H]1C[C@H](OP(=O)(O)O)[C@@H](COP(=O)(O)O)O1` was “inactive”; that for `NCCS(=O)O` was “inactive”.
The same measure, in the same setting: then `NC1(C(=O)O)CC1`, with “inactive”; and `O=C(O)c1cc(=O)cc(C(=O)O)[nH]1`, with “inactive”; and `c1ccc(C2CN3CCSC3=N2)cc1` (stereo not given), with “inactive”.

For the origin of these results see PubChem BioAssay (NCATS).
